{"source": "PubChem BioAssay", "key": {"[1]": {"assay": "hit retest on RPL19A-GFP reporter strain – cell-based, S. cerevisiae, flow cytometry, cherry picks, mother/daughter gates, confirmation (AID 2270;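 active = GFP response below 50% of the DMSO control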)", "settings": "3 h, at 10 µM, stronger effect = lower value, 100 = same GFP as DMSO wells"}, "[2]": {"assay": "yeast TOR pathway reporter LAP4-GFP change – cell-based, cherry picks, flow cytometry, mother/daughter gates, confirmation (AID 2271;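 active = GFP response above 150% of the DMSO control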;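 also: ratio of sample to DMSO plate mean so 100% equals DMSO level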)", "settings": "S. cerevisiae LAP4-GFP strain, 3 h, at 10 µM, stronger effect = higher value, 100 means same as DMSO control"}, "[3]": {"assay": "TOR pathway reporter MEP2-GFP, retest of hits – S. cerevisiae, flow cytometry GFP, cherry picks, confirmation (AID 2272;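 active = GFP response above 150% of the DMSO control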;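 also: ratio of well signal to plate DMSO mean so 100% equals DMSO level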)", "settings": "S. cerevisiae MEP2-GFP strain, 3 h, at 10 µM, stronger effect = higher value"}, "[4]": {"assay": "yeast AGP1-GFP fluorescence change, single-dose – cell-based, flow cytometry, S. cerevisiae, cherry picks, confirmation (AID 2273);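 also: median GFP channel fluorescence over the whole cell population gate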", "settings": "S. cerevisiae AGP1-GFP strain, 3 h, at 10 µM"}, "[5]": {"assay": "TOR pathway CIT2 reporter hit retest – S. cerevisiae, GFP fusion, cherry picks, mother/daughter gates, confirmation (AID 2274)", "settings": "S. cerevisiae CIT2-GFP strain, flow cytometry, 3 h, at 10 µM, stronger effect = higher value"}, "[6]": {"assay": "green-channel fluorescence artefact in S. cerevisiae – s288c strain, artefact control for yeast TOR pathway GFP screen, dose response (AID 2757;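 active = fluorescence span over the dose series, or activity score, above about 33, limit read from the data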;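 also: thousands of bead-calibrated equivalent soluble fluorophore molecules from median cell fluorescence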)", "settings": "520 nm autofluorescence, flow cytometry, 3 h, at 33 µM, stronger effect = higher value, zero means same as solvent-only cells"}, "[7]": {"settings": "measured here: daughter cell gate"}, "[8]": {"settings": "measured here: mother cell gate"}, "[9]": {"settings": "measured here: mother cell gate response"}, "[10]": {"settings": "measured here: daughter cell gate response"}}, "note": "Some of the results follow. Active and inactive are the calls of the source.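 The calls were made as follows, unless noted: active = GFP response above 150% of the DMSO level; inconclusive = fewer than 70 events counted for a yeast strain; inactive = the rest.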", "data": [{"smiles": "Cc1ccc(-c2nn(C(C)(C)C)c3ncnc(N)c23)cc1", "values": [{"measurement": "GFP response vs DMSO", "setting": "[1]", "value": "46.7% (active)"}, {"measurement": "GFP response vs DMSO", "setting": "[1]; [7]", "value": 43.7, "unit": "%"}, {"measurement": "GFP response vs DMSO", "setting": "[1]; [8]", "value": 46.7, "unit": "%"}, {"measurement": "GFP response relative to DMSO", "setting": "[2]", "value": "175% (active)"}, {"measurement": "GFP response vs DMSO", "setting": "[3]", "value": "116% (inactive)"}, {"measurement": "GFP response, % of DMSO", "setting": "[4]", "value": "95.7% (inactive)"}, {"measurement": "GFP response, % of DMSO", "setting": "[5]", "value": "45.8% (inactive)"}, {"measurement": "GFP response, % of DMSO", "setting": "[5]; [7]", "value": 62.1, "unit": "%"}, {"measurement": "GFP response, % of DMSO", "setting": "[5]; [8]", "value": 43.5, "unit": "%"}, {"measurement": "fluorescence change (kMESF span)", "setting": "[6]", "value": "-0.9 (inactive)"}]}, {"smiles": "CCc1ccc(C2CC(c3ccco3)=NN2S(C)(=O)=O)cc1", "note": "(configuration not stated)", "values": [{"measurement": "GFP response vs DMSO", "setting": "[1]", "value": "108% (inactive)"}, {"measurement": "GFP response vs DMSO", "setting": "[1]; [7]", "value": 108, "unit": "%"}, {"measurement": "GFP response vs DMSO", "setting": "[1]; [8]", "value": 101, "unit": "%"}, {"measurement": "GFP response relative to DMSO", "setting": "[2]", "value": "131% (inactive)"}, {"measurement": "GFP response vs DMSO", "setting": "[3]", "value": "180% (active)"}, {"measurement": "GFP response, % of DMSO", "setting": "[4]", "value": "108% (inactive)"}, {"measurement": "GFP response, % of DMSO", "setting": "[5]", "value": "188% (active)"}]}, {"smiles": "Oc1c(N=Nc2ccccn2)ccc2ccccc12", "values": [{"measurement": "GFP response vs DMSO", "setting": "[1]", "value": "94.8% (inactive)"}, {"measurement": "GFP response vs DMSO", "setting": "[1]; [7]", "value": 83.8, "unit": "%"}, {"measurement": "GFP response vs DMSO", "setting": "[1]; [8]", "value": 87.3, "unit": "%"}, {"measurement": "GFP response relative to DMSO", "setting": "[2]", "value": "95.3% (inactive)"}, {"measurement": "GFP response relative to DMSO", "setting": "[2]; [9]", "value": 66, "unit": "%"}, {"measurement": "GFP response vs DMSO", "setting": "[3]", "value": "104% (inactive)"}, {"measurement": "GFP response, % of DMSO", "setting": "[4]", "value": "84.7% (inactive)"}, {"measurement": "GFP response, % of DMSO", "setting": "[5]", "value": "93.5% (inactive)"}, {"measurement": "GFP response, % of DMSO", "setting": "[5]; [7]", "value": 94.6, "unit": "%"}, {"measurement": "GFP response, % of DMSO", "setting": "[5]; [8]", "value": 81.6, "unit": "%"}]}, {"smiles": "CCOC(=O)c1cc(-c2ccc(/C=C3/C(=O)NC(=O)C(C#N)=C3C)o2)ccc1Cl", "values": [{"measurement": "GFP response vs DMSO", "setting": "[1]", "value": "67.6% (inactive)"}, {"measurement": "GFP response vs DMSO", "setting": "[1]; [8]", "value": 55.4, "unit": "%"}, {"measurement": "GFP response relative to DMSO", "setting": "[2]", "value": "240% (active)"}, {"measurement": "GFP response relative to DMSO", "setting": "[2]; [10]", "value": 141, "unit": "%"}, {"measurement": "GFP response relative to DMSO", "setting": "[2]; [9]", "value": 231, "unit": "%"}, {"measurement": "GFP response vs DMSO", "setting": "[3]", "value": "160% (inactive)"}, {"measurement": "GFP response, % of DMSO", "setting": "[4]", "value": "104% (inactive)"}, {"measurement": "GFP response, % of DMSO", "setting": "[5]", "value": "118% (inactive)"}, {"measurement": "GFP response, % of DMSO", "setting": "[5]; [7]", "value": 103, "unit": "%"}, {"measurement": "GFP response, % of DMSO", "setting": "[5]; [8]", "value": 101, "unit": "%"}]}, {"smiles": "CCC1CCCCN1S(=O)(=O)c1ccc(C(=O)Nc2nnc(-c3ccccc3Cl)o2)cc1", "note": "(configuration not stated)", "values": [{"measurement": "GFP response vs DMSO", "setting": "[1]", "value": "97.6% (inactive)"}, {"measurement": "GFP response relative to DMSO", "setting": "[2]", "value": "95.4% (inactive)"}, {"measurement": "GFP response relative to DMSO", "setting": "[2]; [10]", "value": 89.6, "unit": "%"}, {"measurement": "GFP response vs DMSO", "setting": "[3]", "value": "102% (inactive)"}, {"measurement": "GFP response, % of DMSO", "setting": "[4]", "value": "101% (inactive)"}, {"measurement": "GFP response, % of DMSO", "setting": "[5]", "value": "98.3% (inactive)"}]}, {"smiles": "O=C(Nc1nc(-c2ccccc2)cs1)c1cccnc1", "values": [{"measurement": "GFP response vs DMSO", "setting": "[1]", "value": "101% (inactive)"}, {"measurement": "GFP response vs DMSO", "setting": "[1]; [7]", "value": 102, "unit": "%"}, {"measurement": "GFP response vs DMSO", "setting": "[1]; [8]", "value": 101, "unit": "%"}, {"measurement": "GFP response relative to DMSO", "setting": "[2]", "value": "103% (inactive)"}, {"measurement": "GFP response vs DMSO", "setting": "[3]", "value": "98.3% (inactive)"}, {"measurement": "GFP response, % of DMSO", "setting": "[4]", "value": "91% (inactive)"}, {"measurement": "GFP response, % of DMSO", "setting": "[5]", "value": "98.3% (inactive)"}]}, {"smiles": "Cc1cc(NCCOCCO)n2ncc(-c3ccc(Cl)cc3)c2n1", "values": [{"measurement": "GFP response vs DMSO", "setting": "[1]", "value": "94.3% (inactive)"}, {"measurement": "GFP response vs DMSO", "setting": "[1]; [7]", "value": 93.1, "unit": "%"}, {"measurement": "GFP response vs DMSO", "setting": "[1]; [8]", "value": 89.1, "unit": "%"}, {"measurement": "GFP response relative to DMSO", "setting": "[2]", "value": "100% (inactive)"}, {"measurement": "GFP response vs DMSO", "setting": "[3]", "value": "106% (inactive)"}, {"measurement": "GFP response, % of DMSO", "setting": "[4]", "value": "105% (inactive)"}, {"measurement": "GFP response, % of DMSO", "setting": "[5]", "value": "102% (inactive)"}, {"measurement": "GFP response, % of DMSO", "setting": "[5]; [7]", "value": 102, "unit": "%"}, {"measurement": "GFP response, % of DMSO", "setting": "[5]; [8]", "value": 96.8, "unit": "%"}]}, {"smiles": "CCc1nnc(NC(=O)c2nc(S(=O)(=O)Cc3ccccc3)ncc2Cl)s1", "values": [{"measurement": "GFP response vs DMSO", "setting": "[1]", "value": "94.9% (inactive)"}, {"measurement": "GFP response vs DMSO", "setting": "[1]; [7]", "value": 95.9, "unit": "%"}, {"measurement": "GFP response vs DMSO", "setting": "[1]; [8]", "value": 91.4, "unit": "%"}, {"measurement": "GFP response relative to DMSO", "setting": "[2]", "value": "98.9% (inactive)"}, {"measurement": "GFP response vs DMSO", "setting": "[3]", "value": "103% (inactive)"}, {"measurement": "GFP response, % of DMSO", "setting": "[4]", "value": "97.3% (inactive)"}, {"measurement": "GFP response, % of DMSO", "setting": "[5]", "value": "101% (inactive)"}, {"measurement": "GFP response, % of DMSO", "setting": "[5]; [7]", "value": 103, "unit": "%"}, {"measurement": "GFP response, % of DMSO", "setting": "[5]; [8]", "value": 97.1, "unit": "%"}]}, {"smiles": "Cn1c(C(=O)O)cc2c(=O)n3ccccc3nc21", "values": [{"measurement": "GFP response vs DMSO", "setting": "[1]", "value": "101% (inactive)"}, {"measurement": "GFP response vs DMSO", "setting": "[1]; [7]", "value": 99.3, "unit": "%"}, {"measurement": "GFP response vs DMSO", "setting": "[1]; [8]", "value": 99, "unit": "%"}, {"measurement": "GFP response relative to DMSO", "setting": "[2]", "value": "97.7% (inactive)"}, {"measurement": "GFP response vs DMSO", "setting": "[3]", "value": "104% (inactive)"}, {"measurement": "GFP response, % of DMSO", "setting": "[4]", "value": "102% (inactive)"}, {"measurement": "GFP response, % of DMSO", "setting": "[5]", "value": "104% (inactive)"}, {"measurement": "GFP response, % of DMSO", "setting": "[5]; [7]", "value": 104, "unit": "%"}, {"measurement": "GFP response, % of DMSO", "setting": "[5]; [8]", "value": 95.6, "unit": "%"}]}]}
